Screens as filed in PubChem.
D2 PAM-1 = D2 dopamine receptor (human) potentiation. P14416. HEK293 T-REx D2, calcium flux, EC20 dopamine potentiation. potentiation, % at 10 µM. 0.34% of 340,000 active;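 active = potentiation over 3 SD above the plate norm, cut at about 30% in these data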; also: 0% is about no effect
Target sequence (P14416 whole entry, looked up): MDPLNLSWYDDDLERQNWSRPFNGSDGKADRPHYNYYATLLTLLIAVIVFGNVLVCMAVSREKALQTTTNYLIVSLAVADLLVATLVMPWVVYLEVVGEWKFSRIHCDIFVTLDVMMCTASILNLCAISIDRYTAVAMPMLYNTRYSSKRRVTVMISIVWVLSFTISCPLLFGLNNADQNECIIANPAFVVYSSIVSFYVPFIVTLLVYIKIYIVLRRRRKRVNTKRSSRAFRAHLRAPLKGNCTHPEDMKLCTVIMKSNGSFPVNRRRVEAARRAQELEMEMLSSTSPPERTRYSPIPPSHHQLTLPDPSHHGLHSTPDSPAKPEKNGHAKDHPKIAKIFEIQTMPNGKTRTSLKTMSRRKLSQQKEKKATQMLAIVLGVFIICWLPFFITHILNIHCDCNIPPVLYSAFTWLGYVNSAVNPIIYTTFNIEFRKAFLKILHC
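Calcium flux readout, no-wash dye, 1 read/s. Inducible HEK293 Trex D2 line, overnight 30 C. Compound alone 180 s (agonist flags), then EC20 dopamine, another 180 s to score potentiation.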
D2 PAM-2 = potentiates the human D2 dopamine receptor allosterically; P14416; DiscoveRx D2 beta-arrestin cells, luminescence, 90 min; 100% = 57 uM dopamine signal; potentiation, % (test concentration not listed); 0.23% of 360,000 active; in the data active = potentiation above about 50%; inconclusive = mostly about 30% to 49%
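D2 cells co-treated with compound plus 50 nM dopamine (EC20) for 90 min at 37 deg C to detect potentiation. Beta-arrestin recruitment was read as enzyme-fragment luminescence after 1 h at ambient temperature. Full response was set by 57 uM dopamine.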
D2 ag-1 = activates the human D2 dopamine receptor; P14416; DiscoveRx PathHunter D2 beta-arrestin, luminescence, 90 min; 100% = 57 uM dopamine signal; activation, % (test concentration not listed); 0.084% of 360,000 active; in the data active = activation above about 40%; inconclusive = between about 15% and that limit
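DiscoveRx PathHunter D2 beta-arrestin cells (2,100/well) attached overnight, then compound-stimulated 90 min at 37 C in HBSS/10 mM HEPES/0.1% Tween-20 buffer; beta-galactosidase complementation read by luminescence after 1 h at ambient temperature. Dopamine 57 uM final (EC100) as control.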
D2 antag = antagonists of human D2 dopamine receptor; 2% of 340,000 active; inhibition, % at 10 µM; HEK293 TREx D2 cells, calcium flux, dopamine EC80; P14416; in the data active = inhibition above about 30%; inactive = below that, where a call was filed; also: 0% is about no effect
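Dopamine at EC80 is the agonist stimulus; test compounds precede it by 180 s. Calcium flux read kinetically in a force-coupled, inducible HEK293 T-REx D2 cell line.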
D2 ag-2 = activates the human D2 dopamine receptor; activation, % at 2 µM; P14416; HEK293 T-REx D2 cells, calcium flux agonist mode; 0.53% of 340,000 active;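 active = activation over 3 SD above normal in the single-dose calcium agonist read, cut at about 30% in these data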; also: 0% is about no effect
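HEK293 Trex D2 cells, tetracycline-induced, o/n 30 C 5% CO2; no-wash Ca dye, RT 30–90 min; 10-cycle baseline, 23 nl cpd added, kinetic Ca read 180 s; agonist hits = positive Ca response.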
D3 ag = confirmation of human D3 dopamine receptor agonists, beta-arrestin | shares compounds with D2 ag-2 | Potency, µM (titrated, usually from 76.9 µM), without a hit: at the top dose activation, usual class: activators | DiscoveRx D3 beta-arrestin cells, luminescence, 90 min | AID 720506 | 4% of 2,300 active;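 also: potency is read from the fitted curve at half-maximal effect; 100% = dopamine control response; nearly all actives have a fitted effect of over 70% in size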
D2 ag-3 = activates human D2 dopamine receptor in D3 counterscreen. AID 720507. 5.9% of 2,300 active. shares compounds with D2 ag-2. DiscoveRx PathHunter D2 beta-arrestin, luminescence, 90 min; response scale: percent relative to full dopamine signal. Potency, µM (top dose mostly 76.9 µM), for the others: top-dose activation, usual class: activators; also: potency is read from the fitted curve at half-maximal effect; % of control where 0% means no effect; nearly all actives have a fitted effect of over 70% in size
* hit, by the source's call; ? = inconclusive; . = not tested or not shown. A selection: hits, their analogues and other compounds. The true share with any hit is near 2.4%. Unless noted, calls follow the shape of the dose curve; as a rule, active = well fitted activation curve with a large enough effect; inconclusive = small, poorly fitted or top-dose-only effect; inactive = flat fitted curve, though single readings scatter.

SMILES	D2 PAM-1	D2 PAM-2	D2 ag-1	D2 antag	D2 ag-2	D3 ag	D2 ag-3
COCCNC(=S)NC1CC2CCC(C1)N2Cc1ccccc1 (stereo not given)	-30	-26	-3	9	0	.	.
c1ccc(COc2ccc(CN3CCN(c4ccccn4)CC3)cc2)cc1	-23	18	47*	75*	77*	?	11µM*
Cc1ccc(C2(C(F)(F)F)NC(=O)N3C(=C2C#N)Nc2ccccc23)cc1 (stereo not given)	-4	-2	-3	-11	0	.	.
CCc1noc(C)c1C(=O)NNC(=O)COc1ccccc1C	-6	-1	-2	24	1	-6%	-5%
Cc1ccc(NC(=O)c2nc(S(C)(=O)=O)ncc2N(Cc2ccco2)Cc2cccs2)cc1C	-13	.	.	.	3	.	.
CC(C)N1CCc2c(sc(N)c2C#N)C1	-10	-8	1	-12	2	.	.
O=C(O)C1C2C=CC(C2)C1C(=O)NCCc1ccccc1 (stereo not given)	-12	15	8	23	53*	0%	0%
CCOC(=O)c1cccc(NC(=O)c2cnccn2)c1	1	-6	-4	.	.	-12%	-3%
CCc1ccccc1NC(=S)N1CCN(c2ccccc2F)CC1	-1	-15	-4	14	15	-1%	2%
Cc1nn(S(=O)(=O)c2cccc([N+](=O)[O-])c2)c(C)c1S(=O)(=O)N1CCOCC1	-7	2	4	-1	0	.	.
CC1(C)C=C(c2ccc(C=O)s2)CC(C)(C)N1C=O	10	-14	2	19	0	.	.
COc1ccc(Br)cc1CNC(=O)c1ccc2c(c1)nc1n2CCCCC1	-6	.	.	.	0	.	.
O=C(c1cccs1)N1CCC(N2CCN(c3ccccc3)CC2)CC1	-25	1	?	54*	85*	7.1µM*	?
CN(C)S(=O)(=O)c1ccc(NC(=O)CN2CCN(c3ccccn3)CC2)cc1	-18	15	?	30*	65*	1.4µM*	?
O=C(COC(=O)c1ccc(CNS(=O)(=O)c2ccc(F)c(Cl)c2)cc1)NCC1CCCCC1	-23	-8	1	18	69*	0%	-1%
O=C(CN1CCN(c2ccccn2)CC1)N1CC(O)CO1 (stereo not given)	-13	0	7	12	29	21%	6%
COc1ccc(Cc2nnc(NC(=O)c3ccc(OC)c(OC)c3)s2)cc1OC	25	-5	-4	-3	0	.	.
CN(CC(=O)Nc1ccc(F)cc1)C(=O)Cn1c(=O)oc2ccccc21	5	5	3	11	0	-5%	-2%
Cc1cc(C(=O)NNC(=O)c2ccc(C(F)(F)F)cc2)no1	1	-6	-1	19	1	-6%	-6%
O=C(Cn1ncc2c3ccccc3n(Cc3ccccc3)c2c1=O)NCCCN1CCCCC1	-2	.	.	.	0	.	.
O=C(c1cccc(C(=O)N(c2ccccn2)C2CCCCC2)c1)N(c1ccccn1)C1CCCCC1	-27	2	?	62*	70*	-4%	?
Cc1cccc(Cn2c(SCc3ccc(C(=O)NCc4cccs4)cc3)nc3ccncc32)c1	-2	.	.	.	1	.	.
Cc1ccc(Cl)cc1N1CCN(C(=O)CCCn2c(=O)[nH]c3ccc(Br)cc3c2=O)CC1	-13	.	.	.	-1	.	.
CCOC(=O)N1CCC(N2CCCC(C(=O)c3cccc(OC)c3)C2)CC1 (stereo not given)	-24	-30	3	40*	50*	-10%	3%
